Experimental data as given in PubChem BioAssay (NCATS).
Results filed as inconclusive are left out. The source made the active and inactive calls. Unless noted, calls follow the shape of the dose curve; as a rule, active = well fitted curve in the direction sought with a large enough effect; inconclusive = small, poorly fitted or top-dose-only effect, or another doubt; inactive = no such curve, though single readings can be large; an effect the other way counts as inactive or inconclusive.

How the values were obtained:
[1] = target: Cytochrome P450 3A4 (Homo sapiens) (UniProt P08684); experiment: qHTS Assay for Activators of Cytochrome P450 3A4 (AID 885); also: nearly all actives have a fitted effect of over 65% in size
Sequence of Cytochrome P450 3A4 (Homo sapiens) (P08684 whole entry, looked up): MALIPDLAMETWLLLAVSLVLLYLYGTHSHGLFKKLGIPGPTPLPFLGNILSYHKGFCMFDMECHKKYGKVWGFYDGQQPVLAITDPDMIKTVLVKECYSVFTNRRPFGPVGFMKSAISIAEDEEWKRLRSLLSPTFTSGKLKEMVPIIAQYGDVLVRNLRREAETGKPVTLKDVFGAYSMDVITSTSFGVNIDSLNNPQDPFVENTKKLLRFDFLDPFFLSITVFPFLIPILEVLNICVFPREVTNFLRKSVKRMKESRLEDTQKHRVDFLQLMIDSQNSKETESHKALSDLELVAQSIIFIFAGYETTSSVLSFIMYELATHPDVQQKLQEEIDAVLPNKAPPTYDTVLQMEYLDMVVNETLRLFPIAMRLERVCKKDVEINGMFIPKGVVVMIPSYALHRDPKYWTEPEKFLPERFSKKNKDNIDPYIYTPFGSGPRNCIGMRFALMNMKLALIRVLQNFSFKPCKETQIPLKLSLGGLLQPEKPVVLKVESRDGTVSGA
Summary of the method: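 Quantitative HTS format: compounds preincubated with 20nM human CYP3A4 and Luciferin-PPXE substrate at KM, reaction started by NADPH regeneration, stopped after 60 min, luciferase luminescence read 20 min later.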

[2] = Confirmation and Secondary Assay for Modulators of Hemoglobin Beta Chain Splicing at IVS2 654 locus (AID 910);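 also: per-well total GFP intensity by laser scanning cytometry after 2-day treatment; % of control where 0% means no effect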
Summary of the method: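 HeLa cells stably carrying EGFP interrupted by mutant beta-globin IVS2-654 intron (CMV-driven) were treated with compound for 2 days at 37C; corrected splicing was scored as total peak GFP intensity per well (488 nm excitation, 500-520 nm emission).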

[3] = Confirmation and Secondary Assay for Modulators of Hemoglobin Beta Chain Splicing at IVS2 705 locus (AID 930);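 also: HeLa cells stably expressing the EGFP-705 splicing reporter; GFP fluorescence per well restored by corrected splicing of the IVS2-705 intron in EGFP; % of control where 0% means no effect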
Summary of the method: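 Fluorescence gain (488 nm laser, 500-520 nm PMT) reflects restored correct splicing of a mutant IVS2-705 intron inside EGFP in stably transfected HeLa cells after 2-day compound treatment.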

[4] = qHTS Assay for Lipid Storage Modulators (AID 1519; calls by dose curve); details: Drosophila S3 cells, BODIPY lipid droplet/cell ratio, laser cytometry, cells loaded with oleic acid
Summary of the method: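 Cells seeded at 5,000 per well were treated with compounds over a concentration series and loaded with oleic acid (400 uM, as added). Lipid droplet fluorescence (488 nm excitation, 500-530 nm channel) was read by laser-scanning cytometry and normalized to 20 uM Triacsin C.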

[5] = target: Ubiquitin carboxyl-terminal hydrolase 1 (Homo sapiens) (UniProt O94782); experiment: Inhibitors of USP1/UAF1: Pilot qHTS (AID 504865); also: nearly all actives have a fitted effect of over 35% in size; also: potency is read from the fitted curve at half-maximal effect
Sequence of Ubiquitin carboxyl-terminal hydrolase 1 (Homo sapiens) (O94782 whole entry, looked up): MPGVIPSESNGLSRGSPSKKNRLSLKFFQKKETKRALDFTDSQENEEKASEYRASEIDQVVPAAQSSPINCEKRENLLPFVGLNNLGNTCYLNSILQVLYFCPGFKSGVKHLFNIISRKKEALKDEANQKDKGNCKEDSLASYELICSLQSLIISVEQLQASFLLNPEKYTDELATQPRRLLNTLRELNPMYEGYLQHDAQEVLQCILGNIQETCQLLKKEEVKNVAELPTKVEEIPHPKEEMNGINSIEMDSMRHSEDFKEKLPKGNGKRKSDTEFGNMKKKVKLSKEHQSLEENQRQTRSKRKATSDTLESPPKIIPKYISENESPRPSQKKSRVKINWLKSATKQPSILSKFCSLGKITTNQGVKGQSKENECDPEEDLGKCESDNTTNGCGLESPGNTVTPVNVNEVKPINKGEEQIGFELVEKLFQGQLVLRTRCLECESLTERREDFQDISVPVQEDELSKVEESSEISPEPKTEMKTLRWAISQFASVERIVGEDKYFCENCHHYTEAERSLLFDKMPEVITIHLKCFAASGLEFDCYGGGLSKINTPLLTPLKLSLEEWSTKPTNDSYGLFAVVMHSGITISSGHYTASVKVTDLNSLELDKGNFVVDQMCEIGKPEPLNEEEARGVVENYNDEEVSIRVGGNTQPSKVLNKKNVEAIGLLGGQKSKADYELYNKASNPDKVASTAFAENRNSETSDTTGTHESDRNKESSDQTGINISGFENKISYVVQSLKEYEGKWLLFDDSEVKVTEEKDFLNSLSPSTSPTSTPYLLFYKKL
Summary of the method: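 1nM USP1/UAF1 + cpd, 15 min RT; start w/ Ub-Rho 150nM final; kinetic FL 480/540 nm, 6 reads q60 s. Buffer 50mM HEPES pH 7.8, 0.5mM EDTA, 1mM TCEP, 0.01% Tween-20, 0.1 mg/ml BSA.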

[6] = target: Rap guanine nucleotide exchange factor 3 (Homo sapiens) (UniProt O95398); experiment: Confirmatory qHTS for agonist of cAMP-regulated guanine nucleotide exchange factor 3 (EPAC1) (AID 1645881); also: nearly all actives have a fitted effect of over 75% in size; also: potency is read from the fitted curve at half-maximal effect;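 as to activation: EPAC1 catalysed release of BODIPY-GDP from Rap1B seen as fluorescence loss; 100% = effect of cAMP agonist control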
Sequence of Rap guanine nucleotide exchange factor 3 (Homo sapiens) (O95398 whole entry, looked up): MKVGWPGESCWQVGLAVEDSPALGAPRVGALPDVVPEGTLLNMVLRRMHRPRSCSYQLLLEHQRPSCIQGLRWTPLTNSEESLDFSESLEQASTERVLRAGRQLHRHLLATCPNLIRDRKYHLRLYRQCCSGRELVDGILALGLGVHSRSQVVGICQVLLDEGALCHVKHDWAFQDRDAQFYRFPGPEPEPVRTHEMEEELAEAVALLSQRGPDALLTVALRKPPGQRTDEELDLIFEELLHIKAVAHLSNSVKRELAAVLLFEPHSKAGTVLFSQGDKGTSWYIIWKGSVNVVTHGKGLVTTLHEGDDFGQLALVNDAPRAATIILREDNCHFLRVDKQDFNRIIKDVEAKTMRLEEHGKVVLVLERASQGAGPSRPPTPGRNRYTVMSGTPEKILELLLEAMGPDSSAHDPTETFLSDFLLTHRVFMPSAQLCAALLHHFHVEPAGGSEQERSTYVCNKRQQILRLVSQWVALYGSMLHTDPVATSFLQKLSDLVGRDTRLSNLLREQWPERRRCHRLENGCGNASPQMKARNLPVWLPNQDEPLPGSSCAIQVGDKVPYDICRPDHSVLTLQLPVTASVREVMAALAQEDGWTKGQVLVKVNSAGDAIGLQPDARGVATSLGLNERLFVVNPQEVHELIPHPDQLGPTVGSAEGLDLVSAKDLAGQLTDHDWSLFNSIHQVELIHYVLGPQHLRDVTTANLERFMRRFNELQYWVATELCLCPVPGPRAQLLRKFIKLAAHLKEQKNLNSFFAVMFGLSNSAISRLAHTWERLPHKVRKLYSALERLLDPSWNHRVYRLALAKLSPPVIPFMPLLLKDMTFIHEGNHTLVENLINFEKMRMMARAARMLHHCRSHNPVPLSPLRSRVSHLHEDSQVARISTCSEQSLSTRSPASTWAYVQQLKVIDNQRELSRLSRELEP

[7] = target: Rap guanine nucleotide exchange factor 4 (Homo sapiens) (UniProt Q8WZA2); experiment: Confirmatory qHTS for agonist of cAMP-regulated guanine nucleotide exchange factor 4 (EPAC2) (AID 1645884);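 also: nucleotide exchange releases bodipy-GDP from Rap1 and this lowers its fluorescence; nearly all actives have a fitted effect of over 65% in size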; also: potency is read from the fitted curve at half-maximal effect
Sequence of Rap guanine nucleotide exchange factor 4 (Homo sapiens) (Q8WZA2 whole entry, looked up): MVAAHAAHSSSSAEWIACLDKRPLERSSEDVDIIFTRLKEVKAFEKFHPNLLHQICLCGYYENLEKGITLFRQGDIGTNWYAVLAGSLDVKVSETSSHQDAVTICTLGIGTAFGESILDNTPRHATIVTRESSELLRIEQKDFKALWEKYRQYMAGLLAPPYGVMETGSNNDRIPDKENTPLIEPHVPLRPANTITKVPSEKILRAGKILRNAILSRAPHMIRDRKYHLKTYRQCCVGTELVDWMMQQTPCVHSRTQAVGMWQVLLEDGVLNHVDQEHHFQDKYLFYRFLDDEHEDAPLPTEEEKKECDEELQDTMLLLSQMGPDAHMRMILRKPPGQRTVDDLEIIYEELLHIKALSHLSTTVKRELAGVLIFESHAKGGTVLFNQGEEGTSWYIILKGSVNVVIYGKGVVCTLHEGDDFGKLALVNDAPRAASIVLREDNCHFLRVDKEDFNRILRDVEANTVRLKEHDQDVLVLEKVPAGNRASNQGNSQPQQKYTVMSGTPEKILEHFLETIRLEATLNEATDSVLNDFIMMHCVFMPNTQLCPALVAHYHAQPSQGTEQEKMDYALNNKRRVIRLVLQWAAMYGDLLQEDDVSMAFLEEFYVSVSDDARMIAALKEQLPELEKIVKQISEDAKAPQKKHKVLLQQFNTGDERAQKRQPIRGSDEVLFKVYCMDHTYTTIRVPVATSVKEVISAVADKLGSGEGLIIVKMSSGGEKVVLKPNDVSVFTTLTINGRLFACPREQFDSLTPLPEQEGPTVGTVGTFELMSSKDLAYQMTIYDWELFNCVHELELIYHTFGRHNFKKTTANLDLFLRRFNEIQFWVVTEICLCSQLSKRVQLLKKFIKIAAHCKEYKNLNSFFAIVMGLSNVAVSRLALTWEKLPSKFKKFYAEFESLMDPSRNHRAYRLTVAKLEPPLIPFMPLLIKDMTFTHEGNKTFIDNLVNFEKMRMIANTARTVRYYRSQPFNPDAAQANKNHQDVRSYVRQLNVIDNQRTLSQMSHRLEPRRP

[8] = target: Cytochrome P450 3A4 (Homo sapiens) (UniProt P08684); experiment: qHTS Assay for Inhibitors and Substrates of Cytochrome P450 3A4 (AID 884); also: nearly all actives have a fitted effect of over 50% in size; also: potency is read from the fitted curve at half-maximal effect
Summary of the method: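 20 nM human CYP3A4 with 25 uM Luciferin-PPXE (at KM) in 200 mM KPO4, preincubated 10 min with compound; NADPH regeneration started a 60 min RT reaction. Luciferin detected by luminescence, normalized to 57 uM ketoconazole as full inhibition.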

[9] = target: Lysosomal acid glucosylceramidase (Homo sapiens) (UniProt P04062); experiment: Glucocerebrosidase-p2 (AID 348; in the data active = potency below about 10 µM; also: potency is read from the fitted curve at half-maximal effect); details: purified GBA, blue fluorogenic substrate, 40 min
Sequence of Lysosomal acid glucosylceramidase (Homo sapiens) (P04062 whole entry, looked up): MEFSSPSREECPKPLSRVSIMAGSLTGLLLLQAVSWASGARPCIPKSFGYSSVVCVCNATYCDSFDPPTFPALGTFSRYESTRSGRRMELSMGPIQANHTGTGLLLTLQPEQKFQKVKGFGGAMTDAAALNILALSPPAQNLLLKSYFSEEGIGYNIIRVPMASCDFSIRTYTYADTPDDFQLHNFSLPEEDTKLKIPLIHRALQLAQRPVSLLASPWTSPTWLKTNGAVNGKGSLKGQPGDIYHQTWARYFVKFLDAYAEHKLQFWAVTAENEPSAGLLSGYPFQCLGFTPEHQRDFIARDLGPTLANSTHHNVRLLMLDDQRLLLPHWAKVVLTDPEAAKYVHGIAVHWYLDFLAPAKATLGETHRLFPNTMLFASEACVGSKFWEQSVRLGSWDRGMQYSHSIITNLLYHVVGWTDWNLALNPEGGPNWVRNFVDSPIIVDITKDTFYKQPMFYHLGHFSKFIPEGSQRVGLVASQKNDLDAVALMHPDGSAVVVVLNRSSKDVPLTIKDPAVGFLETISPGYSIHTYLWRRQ
Summary of the method: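 Compounds titrated from 0.6 nM upwards against 0.2 nM enzyme in pH 5.9 citric acid/KH2PO4, taurocholate, tween-20; blue fluorogenic substrate 80 uM, 40 min room temperature, stopped and read Ex 365/Em 440 for AC50.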

[10] = AP1 Signaling Pathway (AID 357; active = well fitted curve in either direction with a large enough effect, not every such curve was filed as active; also: % is scaled to controls: 0 for no effect and ±100 for the full control effect); details: ME-180 AP-1-bla reporter, EGF-induced, beta-lactamase ratio, 5 h; at 7.69 µM (top of the series) unless noted
Summary of the method: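 ME-180 cells with beta-lactamase reporter under AP-1 response element, stimulated with EC50 EGF; compounds tested in titration series, 5 h at 37 °C. CCF4 substrate added 2.5 h at room temperature; 460/530 nm emission ratio gave %activity and AC50.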

[11] = target: Cytochrome P450 1A2 (Homo sapiens) (UniProt P05177); experiment: p450-cyp1a2 (AID 410; calls by dose curve; also: potency is read from the fitted curve at half-maximal effect;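 as to activity change, negative = inhibition: -100% = full effect of reference inhibitor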)
Sequence of Cytochrome P450 1A2 (Homo sapiens) (P05177 whole entry, looked up): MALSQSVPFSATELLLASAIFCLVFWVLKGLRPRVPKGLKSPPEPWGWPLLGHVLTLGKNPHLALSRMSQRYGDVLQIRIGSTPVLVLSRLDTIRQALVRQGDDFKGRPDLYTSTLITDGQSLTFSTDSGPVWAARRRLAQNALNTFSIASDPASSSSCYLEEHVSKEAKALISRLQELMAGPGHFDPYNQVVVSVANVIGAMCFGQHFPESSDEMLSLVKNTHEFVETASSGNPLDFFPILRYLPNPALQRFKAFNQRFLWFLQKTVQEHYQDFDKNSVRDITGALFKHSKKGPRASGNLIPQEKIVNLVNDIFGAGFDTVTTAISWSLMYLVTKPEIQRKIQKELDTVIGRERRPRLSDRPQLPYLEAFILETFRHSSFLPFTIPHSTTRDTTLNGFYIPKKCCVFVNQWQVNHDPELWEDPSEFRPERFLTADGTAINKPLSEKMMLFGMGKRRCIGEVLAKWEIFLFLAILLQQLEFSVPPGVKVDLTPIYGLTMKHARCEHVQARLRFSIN
Summary of the method: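 Inhibition was calculated relative to 57 uM furafylline (full inhibition). The reaction used human CYP1A2 at 20nM with Luciferin-ME at its Km, 100uM, driven by an NADPH-regenerating system for 60 min at room temperature.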

[12] = Stat Signaling Pathway (AID 446; active = well fitted curve in either direction with a large enough effect, not every such curve was filed as active;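 also: ME-180 cervical cancer cells given 40 pM IL-6 alongside compound; SIE-controlled beta-lactamase reporter measured as 460/530 nm FRET emission ratio; % is scaled to controls: 0 for no effect and ±100 for the full control effect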); details: ME-180 (cervical carcinoma) SIE beta-lactamase reporter, IL-6 stimulated, 5 h; at 7.69 µM (top of the series) unless noted
Summary of the method: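 IL-6/STAT signaling read in ME-180 cells via an SIE beta-lactamase reporter. Stimulus was 40 pM IL-6 (its AC50) for 5 hrs, so both activation and inhibition register.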

[13] = target: Glucocorticoid receptor (Homo sapiens) (UniProt P04150); experiment: GR-GFP Redistribution (AID 450;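 active = compounds whose dose series gives a full or clear partial fitted curve of increased nuclear translocation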; also: potency is read from the fitted curve at half-maximal effect); details: U2OS GR-GFP nuclear translocation, laser cytometry, 2 h
[14] = target: Glucocorticoid receptor (Homo sapiens) (UniProt P04150); experiment: GR-EFC Redistribution (AID 451; calls by dose curve; also: potency is read from the fitted curve at half-maximal effect); details: CHO-K1 GR-EFC translocation, beta-gal luminescence, 2 h
Summary of the method: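 CHO-K1 cells stably expressing nuclear-localized β-gal enzyme acceptor and GR fused C-terminally to the enzyme donor fragment; ligand-driven nuclear translocation restores β-gal by complementation. Compounds titrated up to 46 uM final, 2 h at 37 °C; luminescence read.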

[15] = target: Mitogen-activated protein kinase 10 (Mus musculus) (UniProt Q61831); experiment: JNK3 AlphaScreen Assay (AID 530; active = well fitted curve in either direction with a large enough effect, not every such curve was filed as active;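 also: kinase came from lysate of stimulated human HepG2 cells; signal reports phosphorylation of biotinylated GST-cJun 1-79 at Ser73 with 10 µM ATP; % is scaled to controls: 0 for no effect and ±100 for the full control effect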)
Summary of the method: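 JNK3 came from HepG2 lysates pre-activated with IL-1beta and TNF-alpha and phosphorylated biotinylated GST-cJun (1-79) at 10 uM ATP, pH 7.6, room temperature. Compounds were titrated. AlphaScreen signal used anti-phospho-cJun (Ser73) antibody.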

[16] = target: 3',5'-cyclic-AMP phosphodiesterase 4B (Homo sapiens) (UniProt Q07343); experiment: qHTS Assay for Inhibitors of PDE-IV (AID 607; active = well fitted activation curve with a large enough effect in the main read-out, with a control signal flat, not every such curve was filed as active; also: % of control where 0% means no effect)
Sequence of 3',5'-cyclic-AMP phosphodiesterase 4B (Homo sapiens) (Q07343 whole entry, looked up): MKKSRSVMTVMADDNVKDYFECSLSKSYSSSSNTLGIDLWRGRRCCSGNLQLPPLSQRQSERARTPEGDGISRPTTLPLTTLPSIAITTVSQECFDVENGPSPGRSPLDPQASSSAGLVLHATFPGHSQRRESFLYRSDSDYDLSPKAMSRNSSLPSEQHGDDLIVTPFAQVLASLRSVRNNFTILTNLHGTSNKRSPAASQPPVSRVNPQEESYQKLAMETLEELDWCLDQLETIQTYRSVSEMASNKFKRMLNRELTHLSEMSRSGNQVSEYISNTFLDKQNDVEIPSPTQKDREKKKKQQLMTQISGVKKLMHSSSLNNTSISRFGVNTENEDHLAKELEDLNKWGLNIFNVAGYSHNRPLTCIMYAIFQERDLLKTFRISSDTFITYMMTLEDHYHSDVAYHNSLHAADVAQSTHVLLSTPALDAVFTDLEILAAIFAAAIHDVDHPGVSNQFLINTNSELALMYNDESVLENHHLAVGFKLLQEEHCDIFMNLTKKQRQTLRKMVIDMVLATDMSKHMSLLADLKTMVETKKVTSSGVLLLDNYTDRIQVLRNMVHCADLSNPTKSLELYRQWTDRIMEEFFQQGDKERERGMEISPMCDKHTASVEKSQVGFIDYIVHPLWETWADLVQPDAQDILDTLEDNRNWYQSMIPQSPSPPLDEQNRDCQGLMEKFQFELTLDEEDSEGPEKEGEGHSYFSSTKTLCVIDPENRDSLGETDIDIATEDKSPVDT
Summary of the method: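 Live HEK293 cells with a modified cyclic nucleotide-gated (CNG) channel report intracellular cAMP via membrane-potential dye fluorescence (ex 535/em 590 nm). Endogenous PDE-IV was targeted. Compounds were tested at up to 22.9 uM final; RO 20-1724 100 uM served as control.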

[17] = NFAT Signaling Pathway (AID 444; active = well fitted curve in either direction with a large enough effect, not every such curve was filed as active;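 also: carbachol stimulus at about its EC50 of 1 µM final; % is scaled to controls: 0 for no effect and ±100 for the full control effect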); details: Jurkat NFAT-bla M1, carbachol, beta-lactamase ratio, 5 h; at 7.69 µM (top of the series) unless noted
Summary of the method: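 Jurkat cells carrying an NFAT-driven β-lactamase reporter and co-transfected muscarinic M1 receptor were treated with compound plus carbachol (1 uM final, an EC50 level) for 5 h at 37 °C. CCF4 loading followed for 1 h at RT; 460/530 nm ratio gave %activity.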

[18] = measured here: cell count channel max response
[19] = measured here: lipid channel max response

COc1cc(C/C=C/c2ccccc2)c(OC)cc1O
4.35%: max response [4, 18]
7.15%: max response [4, 19]
inactive: Potency [1] | Potency [2] | outcome [3] | activity change, negative = inhibition ([4]; at 57.5 µM (top of the series)) 1.85% | Potency [5] | Potency [6] | Potency [7]

CC1(C)C(O)CC[C@]2(C)C1CC[C@@]1(C)C2C(=O)C=C2[C@@H]3C[C@@](C)(C(=O)O)CC[C@@]3(C)CCC21C (stereo partly drawn)
inactive: Potency [1] | Potency [2] | outcome [3] | activity change, negative = inhibition ([4]; at 57.5 µM (top of the series)) 9.4% | Potency [6] | Potency [7]
16.2%: max response [4, 18]
28.1%: max response [4, 19]

CC1=CC2C(CC1=O)C(C)=CCC2C(C)C (stereo not drawn)
3.62%: max response [4, 18]
5.28%: max response [4, 19]
inactive: Potency [8] | Potency [2] | outcome [3] | activity change, negative = inhibition ([4]; at 57.5 µM (top of the series)) 1.38% | Potency [5] | Potency [6] | Potency [7]

COc1cccc(-c2nc(Nc3ccncc3)c3ccccc3n2)c1
-14.4%: max response [4, 18]
inactive: activity change, negative = inhibition [10] -6.31% | activity, negative = inhibition [12] -15.1% | Potency [13] > 46 µM | Potency [14] > 46 µM | Potency [15] | Potency [16] | Potency [1] | Potency [2] | activity change, negative = inhibition ([4]; at 57.5 µM (top of the series)) -7.83%
-19.7%: max response [4, 19]
active: Potency [9] 2.53 µM | Potency [11] 0.794 µM | Potency [8] 2.51 µM | Potency [5] 39.8 µM

CN(Cc1ccco1)c1nc(-c2ccccc2Cl)nc2ccccc12
inactive: activity change, negative = inhibition [10] 16.9% | activity change, negative = inhibition [17] -23.4% | activity, negative = inhibition [12] 21.7% | Potency [13] > 46 µM | Potency [14] > 46 µM | Potency [15] | Potency [2] | outcome [3] | activity change, negative = inhibition ([4]; at 57.5 µM (top of the series)) 11.9% | Potency [6] | Potency [7]
14.1%: max response [4, 18]
24.3%: max response [4, 19]

CC(=O)OC1CC2C(C)(C)CCC(=O)[C@@]2(C)C2CC[C@@]3(C)C(c4ccoc4)OC(=O)C4OC43[C@]12C (stereo partly drawn)
inactive: Potency [8] | Potency [2] | outcome [3] | activity change, negative = inhibition ([4]; at 57.5 µM (top of the series)) 2.56% | Potency [5] | Potency [6] | Potency [7]
0.203%: max response [4, 18]
3.26%: max response [4, 19]

COc1ccc(-c2nc3cnc(Nc4cccc(OC)c4)nc3n(CCC#N)c2=O)cc1
-2.36%: max response [4, 19]
inactive: Potency [9] > 11.4 µM | activity change, negative = inhibition [17] -19.2% | activity, negative = inhibition [12] -10% | Potency [13] > 9.22 µM | Potency [14] > 46 µM | Potency [15] | Potency [16] | Potency [1] | activity change, negative = inhibition ([4]; at 57.5 µM (top of the series)) -18.1%
active: Potency [11] 6.31 µM | Potency [8] 3.98 µM | Potency [6] 70.6 µM | Potency [7] 70.6 µM
16.5%: max response [4, 18]

CC(=O)OC1CCC23CC1(C)CCC2C(C)(C)CC3OC(C)=O (stereo not drawn)
inactive: Potency [1] | Potency [2] | outcome [3] | activity change, negative = inhibition ([4]; at 57.5 µM (top of the series)) 2.71% | Potency [6] | Potency [7]
3.38%: max response [4, 18]
6.37%: max response [4, 19]

COc1ccc2c(c1)OCc1c-2oc2cc(OC)ccc12
inactive: Potency [2] | outcome [3] | activity change, negative = inhibition ([4]; at 57.5 µM (top of the series)) 8.22% | Potency [6] | Potency [7]
-1.79%: max response [4, 18]
8.38%: max response [4, 19]

Nc1nc2n[nH]nc2c(=O)[nH]1
inactive: activity change, negative = inhibition [10] -1.23% [at 17.2 µM] | Potency [11] | activity, negative = inhibition [12] -26.9% [at 17.2 µM] | Potency [13] > 20.6 µM | Potency [14] > 20.6 µM | Potency [16] | activity change, negative = inhibition ([4]; at 25.7 µM (top of the series)) -1.04% | Potency [5] | Potency [6] | Potency [7]
11%: max response [4, 19]
15.7%: max response [4, 18]

COC(=O)CCCOc1ccc(Cl)cc1Cl
inactive: Potency [8] | Potency [2] | outcome [3] | activity change, negative = inhibition ([4]; at 57.5 µM (top of the series)) 5.51% | Potency [5] | Potency [6] | Potency [7]
23%: max response [4, 19]
14%: max response [4, 18]

C#C[C@]1(OC(C)=O)CCC2C3CCC4=CC(=O)CCC4C3CC[C@]21C (stereo partly drawn)
-26.2%: max response [4, 19]
inactive: Potency [1] | Potency [2] | outcome [3] | activity change, negative = inhibition ([4]; at 57.5 µM (top of the series)) -18.5% | Potency [5] | Potency [6] | Potency [7]
-10.7%: max response [4, 18]

COc1ccc(-c2cc(=O)c3c(OC)c(OC)c(OC)c(OC)c3o2)cc1
active: Potency [8] 12.6 µM
inactive: Potency [1] | Potency [2] | outcome [3] | activity change, negative = inhibition ([4]; at 57.5 µM (top of the series)) -5.75% | Potency [6]
-24.9%: max response [4, 19]
-19.4%: max response [4, 18]

O=c1cc(-c2ccc(O)c(O)c2)oc2cc(OC3OC(CO)C(O)C(O)C3O)cc(O)c12 (stereo not drawn)
6.89%: max response [4, 18]
11.2%: max response [4, 19]
inactive: Potency [8] | activity change, negative = inhibition ([4]; at 57.5 µM (top of the series)) 7.95% | Potency [6] | Potency [7]

CCOC(=O)c1c(C)cc(OC)cc1O
-5.56%: max response [4, 19]
inactive: Potency [1] | Potency [2] | outcome [3] | activity change, negative = inhibition ([4]; at 57.5 µM (top of the series)) -10.6% | Potency [5] | Potency [6] | Potency [7]
3.28%: max response [4, 18]

O=C1CC[C@@]23/C=C/C(=O)NCCCCNCCCNC(=O)/C=C/c4ccc(c2c4)OC3C1 (stereo partly drawn)
7.49%: max response [4, 18]
inactive: Potency [1] | outcome [3] | activity change, negative = inhibition ([4]; at 57.5 µM (top of the series)) 2.57% | Potency [5] | Potency [6] | Potency [7]
1.79%: max response [4, 19]

CN(Cc1ccco1)c1nc(-c2cccc(C#N)c2)nc2ccccc12
active: Potency [11] 0.1 µM
12.8%: max response [4, 19]
inactive: Potency [9] > 11.4 µM | activity change, negative = inhibition [10] 6.74% | activity, negative = inhibition [12] 12.3% | Potency [13] > 46 µM | Potency [14] > 46 µM | Potency [1] | Potency [2] | outcome [3] | activity change, negative = inhibition ([4]; at 57.5 µM (top of the series)) 10.1% | Potency [6] | Potency [7]
1.16%: max response [4, 18]
